# Screening data deposited in PubChem by National Center for Advancing Translational Sciences (NCATS).
# Rows were chosen to be rich in hits. Some 4.6% of all compounds tested hit in one or more screens of this group.
# D1 PAM = potentiators of human D1 dopamine receptor; P21728; HEK293 TREx D1 cells, calcium flux, dopamine EC20 potentiation; potentiation, % at 10 µM; 0.036% of 360,000 active; in the data active = potentiation above about 30%; note: 0% is about no effect
# D1 antagonist = antagonists of human D1 dopamine receptor; P21728; HEK293 TREx D1 cells, calcium flux, dopamine EC80; active compounds read low; activity change, negative = inhibition, % at 10 µM; 3.2% of 360,000 active; AID 504652; in the data active = activity change below about -30%; note: % is set by controls: 0 for no effect and ±100 for the full control effect
#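 Inducible Hek293 Trex D1 cells (tetracycline, overnight, 30 C). Calcium dye 30–90 min RT. Antagonist mode: EC80 dopamine added after 180 s compound read.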
# TRHR PAM = allosteric enhancers of human TRH receptor; P34981; TRHR cells, fluo-8 calcium fluorescence, EC20 TRH enhancement; enhancement, % at 2 µM; 0.66% of 360,000 active; AID 493056; in the data active = enhancement above about 30%; note: 0% is about no effect
# Target sequence (P34981 whole entry, looked up): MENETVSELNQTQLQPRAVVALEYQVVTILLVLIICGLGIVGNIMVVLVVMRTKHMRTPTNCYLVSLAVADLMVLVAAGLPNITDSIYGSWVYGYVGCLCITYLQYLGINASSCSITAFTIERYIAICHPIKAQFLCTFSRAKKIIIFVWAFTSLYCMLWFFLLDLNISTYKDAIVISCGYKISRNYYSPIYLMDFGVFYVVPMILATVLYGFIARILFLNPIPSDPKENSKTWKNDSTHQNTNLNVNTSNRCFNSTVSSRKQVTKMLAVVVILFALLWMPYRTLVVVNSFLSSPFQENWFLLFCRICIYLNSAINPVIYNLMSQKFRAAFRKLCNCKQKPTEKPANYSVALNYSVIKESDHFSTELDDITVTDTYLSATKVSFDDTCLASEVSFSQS
#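 TRHR-expressing cells loaded with fluo-8 calcium dye were read kinetically (ex 480/em 530) during compound addition, then stimulated with an EC20 of TRH (10 nM final). Enhancement of the Gq-mediated intracellular calcium response was scored.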
# TRHR ag = activates the human TRH receptor; P34981; 0.18% of 360,000 active; activation, % at 2 µM; TRHR cells, calcium flux fluo-8, FDSS agonist mode; AID 493084; note: 0% is about no effect
#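 Steps: seed TRHR cells overnight; add fluo-8 no-wash Ca dye, RT 30 min–1.5 h; record 10 s baseline; pin-transfer compounds; monitor fluorescence 1 cycle/s for the agonist window. Calcium increases flag candidate agonists.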
# D1 agonist = activates the human D1 dopamine receptor | 1% of 360,000 active | P21728 | activation, % at 2 µM | AID 504660 | HEK293 T-REx D1 cells, calcium flux, agonist mode; note: 0% is about no effect
#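 Inducible HEK293 T-REx D1 cells, force-coupled to calcium signalling, were plated at 4000 cells/well with tetracycline and held overnight at 30 C. After no-wash calcium dye loading, compound-evoked calcium rise over 180 s flagged agonists.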
# An asterisk follows results filed as active; / = no result given; ! = not active in a repeat. Cut-off read from the data, not from the text of the source, unless noted: active = activation above about 30%; inactive = the rest.
SMILES,D1 PAM,D1 antagonist,TRHR PAM,TRHR ag,D1 agonist
CCN(c1ccccc1)S(=O)(=O)c1ccc(NCC2COc3ccccc3O2)nc1 (stereo not drawn),8,-10,0,-1,8
Cc1cc(Cl)ccc1OCC(=O)N(Cc1ccc(N(C)C)cc1)CC1CCCO1 (stereo not drawn),-1,5,-3,-2,1
COc1cc2ncc3c(-c4ccccc4)nn(-c4ccc(C)cc4)c3c2cc1OC,0,1,2,0,1
O=C(Cn1ccc2ccccc2c1=O)N1CCN(Cc2ccc3c(c2)OCO3)CC1,-4,-57*,4,0,-1
OCC(O)CN1CCCC1 (stereo not drawn),0,-32*,1,0,3
COCCNC(=O)C(=O)Nc1cc2c3c(c1)CCC(=O)N3CCC2,-8,-31*,5,0,3
CSc1nc(C)c(Oc2ccccc2)c(=O)n1C,-12,-71*,0,-1,-4
COc1cc(/C=C2\C(=N)N3N=CSC3=NC2=O)ccc1OS(=O)(=O)c1ccccc1[N+](=O)[O-],-3,-30*,-4,0,4
O=Cc1ccc(-c2ccc(F)cc2)o1,8,-3,5,0,0
Cc1ccccc1CC1(CO)CCCN(Cc2c(C)nn(C)c2Cl)C1 (stereo not drawn),-5,-33*,-2,0,17
CCCNC(=O)OCCC12CC3CC(CC(C3)C1)C2,-3,-6,-2,6,33*
CCOC(=O)c1ccc(NC(=O)CC2C(=O)N(c3ccc(F)cc3)C(=O)N2Cc2ccc3c(c2)OCO3)cc1 (stereo not drawn),-6,-23,-4,2,5
CCOC(=O)C1CCN(C2=NC(=O)/C(=C/c3ccc(Cl)cc3)S2)CC1,-4,-17,0,0,1
COc1ccc(-c2nc3ccccc3n2Cc2ccc(Cl)cc2)cc1,-3,-32*,1,-1,25
COc1ccc(N/C(N)=N/c2nc(C)cc(=O)[nH]2)cc1,-2,-37*,7,0,4
COc1ccc(F)cc1COc1nc(C)nc2ccccc12,-6,15,5,-1,2
O=C(/C=C/c1ccco1)Oc1cc(Br)cc(/C=N/NC(=O)c2ccccc2O)c1,-10,-35*,5,4,12
CNCCCOc1ccc(C(C)(C)c2ccccc2)cc1,4,7,15,7,53*
CN(C)/C=C1\C=C2C(=O)c3ccccc3N2C1=O,2,-62*,31*,249*,335*
Cc1ccc2nc(-c3sc4nc(C)ccc4c3N)[nH]c2c1,-5,-38*,11,0,0
CO[C@H]1C[C@@H]2CC[C@@H](C)[C@@](O)(O2)C(=O)C(=O)N2CCCC[C@H]2C(=O)O[C@H]([C@H](C)C[C@@H]2CC[C@@H](O)[C@H](OC)C2)CC(=O)[C@H](C)C=C(C)[C@@H](O)[C@@H](OC)C(=O)[C@H](C)C[C@H](C)C=CC=CC=C1C,4,-10,16,1,1
O=S(=O)(c1ccc(OC(F)(F)F)cc1)N1CCCC(c2ccccc2)C1 (stereo not drawn),11,-34*,-14,4,18
CCOc1cc(N2CCOCC2)c(OCC)cc1NC(=O)C1CCCC1,-4,9,27,0,5
CCOC(=O)c1sc(NC(=O)c2cc(-c3ccc(F)cc3)on2)c(C(=O)OCC)c1C,0,-15,5,1,2
CCS(=O)(=O)c1ncc(Cl)c(C(=O)N(Cc2ccccc2)Cc2ccco2)n1,-3,-19,-19,1,-2
SMILES,D1 PAM,D1 antagonist,TRHR PAM,TRHR ag,D1 agonist
COc1cc2[nH]c(=S)n(C3CC3)c(=O)c2cc1OC,0,-31*,2,0,3
CCOc1ccccc1CNCCCSc1nnnn1C,0,9,2,1,4
Cc1ccc(N=Nc2ccc(O)c3ncccc23)cc1C,-5,-16,7,0,36*
COc1cc(OC)c(CN2CCN(c3ccc(F)cc3)CC2)cc1Br,-11,-31*,4,0,0
Cc1cc(=O)[nH]c(-n2[nH]c3c(c2=O)CCCC3)n1,-4,-37*,1,0,21
CCC(Oc1ccccc1)C(=O)Nc1cc(-c2ccccc2OC)nn1-c1ccccc1 (stereo not drawn),4,0,-3,0,-1
Cc1ccc(CNC(=O)c2ccc(N3CCc4ccccc43)c([N+](=O)[O-])c2)cc1,-2,-10,-7,0,1
Cc1ccc(NS(=O)(=O)c2ccc(C(=O)NCC(c3ccco3)N3CCCCC3)cc2)cc1 (stereo not drawn),-3,-1,7,4,39*
COc1ccc(-c2nc3sc(CCNC(=O)C(=O)Nc4ccccc4C#N)c(C)n3n2)cc1,-2,/,1,1,2
CC(CCc1ccccc1)NC(=O)CSc1n[nH]c(-c2ccccc2)n1 (stereo not drawn),-3,-13,-9,0,4
CCCCOC(=O)c1ccc(OC(=O)c2sc3ncn(Cc4cccc(F)c4)c(=O)c3c2C)cc1,-1,4,17,0,0
CC(=O)c1cccc(OCCN2C(=O)NC(C)(C)C2=O)c1,1,-30*,-6,0,0
COC(=O)CCC(=O)c1ccc(OC)c(Cl)c1,-6,-34*,3,0,3
CCN1CCN(Cc2ccc(OCc3ccccc3)cc2)CC1,-6,-13,5,0,38*
CCc1ccccc1NC(=O)Cn1nc(CC)n2c(cc3sccc32)c1=O,-2,2,3,0,0
CCOc1cc2c(cc1C=O)OC(C)C2 (stereo not drawn),4,2,8,0,2
Cc1cccc(N2C(=O)C(CC(=O)Nc3cccc(F)c3)N(Cc3cccs3)C2=O)c1 (stereo not drawn),-2,1,-8,1,10
CN1CCN(c2ccc(NC(=O)COc3ccccc3Cl)cc2)CC1,-20,-70*,-3,4,10
O=C(CN1C(=O)COc2ccc(S(=O)(=O)N3CCCCCC3)cc21)NCCc1ccccc1,20,-2,5,0,2
COc1cc(/C=C2\Oc3cc(O)ccc3C2=O)ccc1O,-6,7,-7,33*,63*
CCc1nn(CC(=O)NCc2ccc(OC)cc2OC)c(=O)c2cc3c(OC)cccc3n12,-1,19,-4,0,0
COc1ccc(CCn2c(C3CCCCC3)nc3c(c(=O)c4ccccc4n3C)c2=O)cc1OC,5,11,-5,-1,4
CC(=O)c1cccc(NC(=O)CC(c2ccc(C)cc2)N2Cc3ccccc3C2=O)c1 (stereo not drawn),-1,9,-1,-1,2
Cc1ccc(N(CC(=O)Nc2cccc(Cl)c2)S(=O)(=O)c2cccs2)cc1,-1,-17,-4,5,19
